UHRF1 MBD2 ctr – UHRF1 methylated DNA binding inhibitors, primary screen, counter-screen for MBD2 inhibitor project, biochemical, TR-FRET, human UHRF1, single concentration; UHRF1 binding to methylated oligo; E3 ubiquitin-protein ligase UHRF1 (Homo sapiens), Q96T88; 0.75% of 370,000 active; inhibition, % at 4.4 µM; in the data active = inhibition above about 21%;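 note: UHRF1 SRA domain binding a hemimethylated CpG hairpin DNA probe; 0% = median of test compound wells and 100% = reference inhibitor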
ABHD5-PLIN5 inh – ABHD5-PLIN5 interaction inhibitors, primary screen, cell lysate, split luciferase complementation, luminescence. Perilipin-5 (Homo sapiens) + 1-acylglycerol-3-phosphate O-acyltransferase ABHD5 (Homo …. Split G. princeps luciferase complementation, 4 h. inhibition, % at 4 µM. 0.78% of 360,000 active. AID 602281, 2012;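 active = inhibition above the mean inhibition across every tested compound plus 3 SD, cut at about 22% in these data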;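 note: 0% = DMSO only wells and the 100% control is not disclosed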
Target sequence (Q00G26 whole entry, looked up): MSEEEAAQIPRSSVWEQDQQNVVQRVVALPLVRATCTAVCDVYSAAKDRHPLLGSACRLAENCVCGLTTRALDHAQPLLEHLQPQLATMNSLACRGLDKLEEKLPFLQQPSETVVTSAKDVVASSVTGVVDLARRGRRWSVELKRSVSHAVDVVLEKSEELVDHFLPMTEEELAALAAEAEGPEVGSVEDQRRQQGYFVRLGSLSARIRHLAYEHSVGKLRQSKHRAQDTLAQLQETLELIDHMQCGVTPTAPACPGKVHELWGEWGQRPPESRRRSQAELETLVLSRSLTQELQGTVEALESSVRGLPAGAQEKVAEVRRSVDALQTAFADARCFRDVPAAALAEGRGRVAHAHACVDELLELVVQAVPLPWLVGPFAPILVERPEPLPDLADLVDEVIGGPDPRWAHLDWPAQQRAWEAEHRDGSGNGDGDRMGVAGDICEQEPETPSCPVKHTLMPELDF
Target sequence (Q8WTS1 whole entry, looked up): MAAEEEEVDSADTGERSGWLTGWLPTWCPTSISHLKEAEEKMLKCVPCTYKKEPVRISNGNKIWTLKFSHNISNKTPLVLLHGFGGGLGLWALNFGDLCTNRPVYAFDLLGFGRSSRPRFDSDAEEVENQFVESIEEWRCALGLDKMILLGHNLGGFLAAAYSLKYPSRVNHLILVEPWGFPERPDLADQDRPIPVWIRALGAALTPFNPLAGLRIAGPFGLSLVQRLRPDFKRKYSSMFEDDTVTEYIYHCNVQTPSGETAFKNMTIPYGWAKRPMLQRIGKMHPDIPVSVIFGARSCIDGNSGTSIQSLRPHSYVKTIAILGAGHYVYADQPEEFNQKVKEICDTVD
LEDGF integ inh – blockers of LEDGF/p75-dependent integrase strand transfer – biochemical, TR-FRET, high throughput, primary screen; HIV-1 integrase (with human LEDGF/p75); TR-FRET IN-LEDGF/p75 DNA integration, Eu/Cy5; inhibition, % at 3.7 µM; 0.64% of 370,000 active; AID 743269, 2014;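 active = inhibition above the screen-wide mean plus 3 SD, cut at about 13% in these data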;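 note: signal is the Cy5 over europium emission ratio at 671 and 618 nm; 0% = plate median of compound wells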
MBD2 inh – inhibitors of MBD2 binding to methylated DNA, primary screen, biochemical, TR-FRET, DNA-binding domain, human; Methyl-CpG-binding domain protein 2 (Homo sapiens), Q9UBB5; MBD2 binding to methylated oligonucleotide; inhibition, % at 4.4 µM; 0.31% of 370,000 active; in the data active = inhibition above about 13%
rCAG binder – binders of r(CAG) RNA repeats, primary screen, biochemical, fluorescence. r(CAG) RNA repeat, TO-PRO-1 dye displacement fluorescence. inhibition, % at 3 µM. 1.3% of 370,000 active. AID 651821, 2012;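 active = inhibition above the plate cutoff, the mean of all test compounds on that plate plus 3 SD, cut at about 35% in these data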;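 note: 0% = DMSO alone and 100% = 100 µM mitoxantrone as full dye displacement; higher means more dye released from RNA so lower well fluorescence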
PRMT1 inh – PRMT1 methyltransferase inhibitors, primary screen, biochemical, fluorescence polarization; AID 652257, 2013; Protein arginine N-methyltransferase 1 (Homo sapiens), Q99873; 1.3% of 370,000 active; inhibition, % at 2.79 µM; recombinant PRMT1, activity-based probe fluorescence polarization;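 active = inhibition above about 21% made by adding two undisclosed values, limit read from the data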
The depositor's hits bear a star. Sampled rows, rich in hits. Any-hit rate of the full collection: about 4.1%.

For O=C(O)c1ccc(NC2=C(Cl)C(=O)c3ccccc3C2=O)cc1 the results were UHRF1 MBD2 ctr -1, ABHD5-PLIN5 inh 3, LEDGF integ inh 0, MBD2 inh -6, rCAG binder 2 and PRMT1 inh 13.
For CN(C)C(=S)NC(=NCc1ccc([N+](=O)[O-])cc1)c1ccccc1 the results were UHRF1 MBD2 ctr 10, ABHD5-PLIN5 inh -10, LEDGF integ inh -6, MBD2 inh 0, rCAG binder 4 and PRMT1 inh 22*.
For COc1ccc(CCNS(=O)(=O)c2cc3c4c(c2)CC(=O)N4CCC3)cc1 the results were UHRF1 MBD2 ctr 26*, ABHD5-PLIN5 inh 1, LEDGF integ inh 1, MBD2 inh 3, rCAG binder 9 and PRMT1 inh -1.
COC(=O)C1CN(Cc2cn(CCC3OCCO3)nn2)CCS(=O)(=O)N1Cc1ccc(Cl)cc1 (configuration not stated) was read as UHRF1 MBD2 ctr 16, LEDGF integ inh -1, MBD2 inh 11, rCAG binder 3 and PRMT1 inh 7.
Screening Fc1ccc(CC2CCN(c3ncnc4sccc34)CC2)cc1 returned UHRF1 MBD2 ctr 3, LEDGF integ inh 2, MBD2 inh 1 and PRMT1 inh 1.
`C[C@H]1[C@@H](OC(=O)NCc2ccc(Cl)c(Cl)c2)CC[C@@]23CCCN2C(=O)CCC[C@@H]13` gave UHRF1 MBD2 ctr 0, LEDGF integ inh 0, MBD2 inh 1 and PRMT1 inh -1.
`CC(C)c1ccc(C(C(C(=O)c2ccccc2)N2CCOCC2)N2CCOCC2)cc1` (configuration not stated) gave UHRF1 MBD2 ctr 47*, ABHD5-PLIN5 inh 3, LEDGF integ inh -1, MBD2 inh 5, rCAG binder 3 and PRMT1 inh -2.
Screening Cc1cc(NC(=O)CN2C(=O)NC(C)(c3ccccc3)C2=O)no1 (configuration not stated) returned UHRF1 MBD2 ctr 97*, ABHD5-PLIN5 inh 6, LEDGF integ inh 1, MBD2 inh 3, rCAG binder 1 and PRMT1 inh 0.
`C/C(C=NNC(=O)CSc1nnc(-c2ccccc2)n1-c1ccc(C)cc1)=C\c1ccco1` gave UHRF1 MBD2 ctr -6, LEDGF integ inh 8, MBD2 inh -6, rCAG binder 10 and PRMT1 inh -2.
CCCNC(=O)c1ccc2nc(-c3ccccc3)c(-c3ccccc3)nc2c1 was read as UHRF1 MBD2 ctr 0, ABHD5-PLIN5 inh 0, LEDGF integ inh -2, MBD2 inh -4, rCAG binder -3 and PRMT1 inh -1.
`O=C(CSc1nncs1)N1CCN(C(=O)c2ccco2)CC1` gave UHRF1 MBD2 ctr 37*, ABHD5-PLIN5 inh 9, LEDGF integ inh -2, MBD2 inh 3, rCAG binder 5 and PRMT1 inh 6.
`S=c1[nH]nc(COc2ccccc2)n1/N=C/c1ccc(Cl)c(Cl)c1` gave UHRF1 MBD2 ctr -1, ABHD5-PLIN5 inh -6, LEDGF integ inh 4, MBD2 inh -5, rCAG binder 7 and PRMT1 inh 1.
`COc1cccc(CNC(=O)CCC2CCCN(C(=O)c3ccoc3)C2)c1` (configuration not stated) gave UHRF1 MBD2 ctr 25*, ABHD5-PLIN5 inh -1, LEDGF integ inh -5, MBD2 inh 11, rCAG binder -4 and PRMT1 inh 3.
O=C(CSC1=Nc2ccccc2C2CC=NN12)Nc1ccc(F)c(F)c1F (configuration not stated) was read as UHRF1 MBD2 ctr -1, ABHD5-PLIN5 inh -5, LEDGF integ inh 1, MBD2 inh -2, rCAG binder 5 and PRMT1 inh 22*.
For CCn1c(SCC(N)=O)nc2ccccc2c1=O the results were UHRF1 MBD2 ctr 25*, ABHD5-PLIN5 inh -2, LEDGF integ inh -2, MBD2 inh 4, rCAG binder -2 and PRMT1 inh 1.
`O=C(NC1CCC1)c1ccc(C#CC2CC2)c[n+]1[O-]` gave UHRF1 MBD2 ctr 2, LEDGF integ inh 3, MBD2 inh 8, rCAG binder 2 and PRMT1 inh -2.
CNc1ccccc(-c2ccc3ccccc3n2)c1=O was read as UHRF1 MBD2 ctr -6, ABHD5-PLIN5 inh -6, LEDGF integ inh 2, MBD2 inh -7, rCAG binder 8 and PRMT1 inh 24*.
Screening O=C(NC(=S)NNC(=O)c1ccccc1O)c1ccco1 returned UHRF1 MBD2 ctr 2, ABHD5-PLIN5 inh 3, LEDGF integ inh 2, MBD2 inh 2, rCAG binder 2 and PRMT1 inh -1.
CSc1sc2ccccc2[n+]1CCCS(=O)(=O)[O-] was read as UHRF1 MBD2 ctr -2, ABHD5-PLIN5 inh -8, LEDGF integ inh -1, MBD2 inh -2, rCAG binder 3 and PRMT1 inh 23*.
`COc1ccc(C(=O)CCN2CCCC(C)C2)cc1` (configuration not stated) gave UHRF1 MBD2 ctr 0, ABHD5-PLIN5 inh 5, LEDGF integ inh 2, MBD2 inh 5, rCAG binder 3 and PRMT1 inh 25*.
COc1ccc(C2C3=C(N=C4SCC(=O)N42)c2ccccc2CC3)cc1 (configuration not stated) was read as UHRF1 MBD2 ctr -3, ABHD5-PLIN5 inh -9, LEDGF integ inh 1, MBD2 inh -2, rCAG binder 10 and PRMT1 inh 24*.
For CC(C)c1noc2ncc(C(=O)c3cc(Cl)cc(Cl)c3O)cc12 the results were UHRF1 MBD2 ctr -6, ABHD5-PLIN5 inh -2, LEDGF integ inh 1, MBD2 inh -7, rCAG binder 47* and PRMT1 inh -1.
C/C(=N\NC(=O)CSCc1ccc([N+](=O)[O-])cc1)c1ccccc1 was read as UHRF1 MBD2 ctr 30*, ABHD5-PLIN5 inh -2, LEDGF integ inh -7, MBD2 inh 1, rCAG binder -1 and PRMT1 inh 0.
`Cc1ccc(-c2cc(-c3nnc(SCC(=O)Nc4ccccc4-c4ccccc4)n3N)[nH]n2)cc1` gave UHRF1 MBD2 ctr -2, LEDGF integ inh 5, MBD2 inh 3, rCAG binder 7 and PRMT1 inh -3.
COc1cc(/C=C(/C#N)C(=O)Nc2ccccc2)ccc1OCc1ccc(C(=O)O)cc1 was read as UHRF1 MBD2 ctr -9, ABHD5-PLIN5 inh 6, LEDGF integ inh -2, MBD2 inh -8, rCAG binder 40* and PRMT1 inh -3.
Cc1ccc(S(=O)(=O)NC(=O)C2(C)CCN2C(=O)Cc2ccc(Cl)cc2Cl)cc1 (configuration not stated) was read as UHRF1 MBD2 ctr 1, ABHD5-PLIN5 inh 2, LEDGF integ inh -3, MBD2 inh -4, rCAG binder 22 and PRMT1 inh 3.

Bioassay records (PubChem)
